Test results: PubChem BioAssay (NCI)
“And” between values parts separate entries of the source, which are not always exact repeats. Identical values can stand only once. This is part of a sample that, as a whole, favours compounds with a hit. Of some 79,000 tested, about 15% had one in any assay. More than one record can exist for a structure, and the calls need not agree. The source made the active and inactive calls. Cut-off read from the data, not from the text of the source: active = growth inhibition above about 70%; inactive = the rest.

What was measured:
[1] = NCI Yeast Anticancer Drug Screen. Data for the wt1 strain (AID 149);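 note: 0% = growth of vehicle-treated wt1 cultures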; settings: S. cerevisiae wt1 strain (SPY 50644) growth inhibition, stronger effect = higher value
Outline: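 Readout: yeast growth inhibition, normalised to vehicle controls, in the wt1 strain exposed to test compounds.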

[2] = NCI Yeast Anticancer Drug Screen. Data for the rad50EPP+ strain (AID 151);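 note: 0% = growth of vehicle-treated control cultures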; settings: S. cerevisiae rad50 mutant strain, stronger effect = higher value
Outline: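 One strain with a rad50 alteration (rad50EPP+) was compound-treated, its growth then compared to that of vehicle controls.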

[3] = NCI Yeast Anticancer Drug Screen. Data for the mgt1 strain (AID 153); settings: S. cerevisiae mgt1 mutant growth inhibition, stronger effect = higher value
Outline: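 After exposure of the mgt1 yeast mutant to compound, growth was measured and reported as inhibition compared with vehicle controls.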

[4] = NCI Yeast Anticancer Drug Screen. Data for the rad50 strain (AID 155);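 note: 0% = growth of vehicle-only cultures of the same strain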; settings: S. cerevisiae rad50 strain growth inhibition, stronger effect = higher value
Outline: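 Compounds were tested on a yeast strain with an engineered DNA damage repair alteration; the reported value is growth inhibition normalised to vehicle treatment.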

[5] = NCI Yeast Anticancer Drug Screen. Data for the mec2-1 strain (AID 157); settings: S. cerevisiae mec2-1 strain, stronger effect = higher value
Outline: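 Test agents were screened against the mec2-1 yeast strain, with defined DNA repair or cell cycle alteration. Growth was scored as inhibition against vehicle-only controls.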

[6] = NCI Yeast Anticancer Drug Screen. Data for the rad14 strain (AID 159);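 note: 0% = growth of vehicle-treated control cultures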; settings: S. cerevisiae rad14 strain growth inhibition, stronger effect = higher value
Outline: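 Compound-treated yeast with a defined DNA-repair lesion; growth inhibition normalised to vehicle-treated cultures.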

[7] = NCI Yeast Anticancer Drug Screen. Data for the sgs1 mgt1 strain (AID 161);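 note: 0% = growth of cultures given vehicle only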; settings: S. cerevisiae sgs1 mgt1 strain, stronger effect = higher value
Outline: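 Mutant yeast exposed to compound; growth scored against vehicle-only wells.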

[8] = NCI Yeast Anticancer Drug Screen. Data for the CLN2oe strain (AID 163);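 note: 0% = growth of vehicle-only control cultures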; settings: S. cerevisiae CLN2oe strain, stronger effect = higher value
Outline: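 Here, growth inhibition in a cell-cycle-altered yeast strain after compound exposure was quantified against vehicle control growth.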

[9] = NCI Yeast Anticancer Drug Screen. Data for the cln2 rad14 strain (AID 165);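 note: 0% = growth equal to vehicle treated cultures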; settings: S. cerevisiae cln2 rad14 strain, stronger effect = higher value
Outline: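 Growth of compound-exposed yeast (cln2 rad14 genotype) measured and expressed as inhibition relative to vehicle.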

[10] = NCI Yeast Anticancer Drug Screen. Data for the bub3 strain (AID 167); settings: S. cerevisiae bub3 mutant strain, stronger effect = higher value
Outline: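 Growth of a checkpoint-deficient yeast mutant is measured after compound exposure. Values represent inhibition relative to vehicle.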

[11] = NCI Yeast Anticancer Drug Screen. Data for the mlh1 strain (AID 171);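 note: 0% = growth of vehicle-treated control cultures of the same strain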; settings: S. cerevisiae mlh1 strain growth inhibition, stronger effect = higher value
Outline: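 Here the genetically defined yeast mutant is grown with each compound, and the extent to which its growth falls below that of vehicle-exposed cells is reported.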

[12] = NCI Yeast Anticancer Drug Screen. Data for the sgs1 strain (AID 173);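 note: 0% = growth of vehicle-only control cultures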; settings: S. cerevisiae sgs1 mutant, stronger effect = higher value
Outline: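 Relative growth inhibition, referenced to vehicle, was determined in a yeast strain with a defined alteration affecting DNA damage repair or cell cycle control after compound exposure.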

[13] = NCI Yeast Anticancer Drug Screen. Data for the mlh1 rad18 strain (AID 175); settings: S. cerevisiae mlh1 rad18 strain growth inhibition, stronger effect = higher value
Outline: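 In this whole-cell yeast screen, a strain with altered DNA damage repair is challenged with compound, and its growth is measured against matched vehicle-treated controls.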

[14] = NCI Yeast Anticancer Drug Screen. Data for the rad18 strain (AID 177); settings: S. cerevisiae rad18 mutant growth inhibition, stronger effect = higher value
Outline: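 Screen uses a yeast strain with a defined lesion in DNA damage repair; compound effect is read as loss of growth compared to untreated vehicle cultures.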

[15] = NCI Yeast Anticancer Drug Screen. Data for the wt2 strain (AID 169);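 note: 0% = growth of vehicle-treated yeast cultures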; settings: S. cerevisiae wt2 strain growth inhibition, stronger effect = higher value
Outline: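 Genetically defined yeast strains from a DNA-repair/cell-cycle panel were used. Compound-exposed yeast growth was measured, and the inhibition was calculated relative to vehicle treatment.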

[16] = at 5.0 µM (retest, dose inferred, filed as 0.5)
[17] = at 50.0 µM (retest, dose inferred, filed as 5.0)

Measured: growth inhibition

CN(C)CCOC1(Cc2ccc(Cl)cc2Cl)CCC(C(C)(C)C)CC1 (stereo not drawn)
inactive: [1]; at 1.2 µM 0% and -4% | [1]; at 3.7 µM -4% and -6% | [2]; at 1.2 µM -9% and -10% | [2]; at 3.7 µM -50% and -53% | [3]; at 1.2 µM 0% and -3% | [3]; at 3.7 µM 14% and 19% | [4]; at 1.2 µM 1% and -4% | [4]; at 3.7 µM 3% | [4]; [16] 48% and 22% | [5]; at 1.2 µM -5% and -2% | [5]; at 3.7 µM -4% and 5% | [5]; [16] 49% and 21% | [6]; at 1.2 µM -3% and -1% | [6]; at 3.7 µM 11% and 18% | [7]; [16] 64% and 58% | [8]; at 1.2 µM -9% and -8% | [8]; at 3.7 µM -8% | [9]; [16] 40% and 16% | [10]; at 1.2 µM -8% and -3% | [10]; at 3.7 µM 0% and -2% | [10]; [16] 8% and 15% | [11]; at 1.2 µM 0% and -1% | [11]; at 3.7 µM 6% and 14% | [12]; at 1.2 µM -1% | [12]; at 3.7 µM 11% and 26% | [14]; at 1.2 µM 0% and -4% | [14]; at 3.7 µM 0% and -2%
96% (active) and 68% (inactive): [13]; [16]
active: [1]; at 11.0 µM 98% and 86% | [1]; at 33.0 µM 99% | [1]; at 100.0 µM 100% and 99% | [2]; at 11.0 µM 91% and 94% | [2]; at 33.0 µM 98% and 92% | [2]; at 100.0 µM 99% | [3]; at 11.0 µM 99% | [3]; at 33.0 µM 100% and 99% | [3]; at 100.0 µM 100% and 99% | [4]; at 11.0 µM 99% | [4]; at 33.0 µM 99% | [4]; [17] 100% | [4]; at 50.0 µM 98.8% and 99.2% | [4]; at 100.0 µM 99% | [5]; at 11.0 µM 99% | [5]; at 33.0 µM 100% and 99% | [5]; [17] 100% | [5]; at 50.0 µM 99.5% | [5]; at 100.0 µM 100% and 99% | [6]; at 11.0 µM 99% | [6]; at 33.0 µM 99% | [6]; at 100.0 µM 100% and 99% | [7]; [17] 100% | [7]; at 50.0 µM 99.5% and 99.7% | [8]; at 11.0 µM 99% and 81% | [8]; at 33.0 µM 98% | [8]; at 100.0 µM 97% and 99% | [9]; [17] 100% | [9]; at 50.0 µM 99.1% and 97.9% | [10]; at 11.0 µM 99% and 98% | [10]; at 33.0 µM 99% and 98% | [10]; [17] 100% | [10]; at 50.0 µM 99.2% and 95.8% | [10]; at 100.0 µM 99% | [11]; at 11.0 µM 99% | [11]; at 33.0 µM 100% and 99% | [11]; at 100.0 µM 100% and 99% | [12]; at 11.0 µM 99% | [12]; at 33.0 µM 100% and 99% | [12]; at 100.0 µM 100% and 99% | [13]; [17] 100% and 99% | [13]; at 50.0 µM 99.5% and 99.4% | [14]; at 11.0 µM 99% and 98% | [14]; at 33.0 µM 99% | [14]; at 100.0 µM 99%

CCOC(=O)[C@H]1Nc2ccc(OC)cc2C2c3ccccc3CC21 (stereo partly drawn)
inactive: [1]; at 1.2 µM -29% | [1]; at 3.7 µM -27% | [1]; at 11.0 µM -25% | [1]; at 33.0 µM 50% | [2]; at 1.2 µM -25% | [2]; at 3.7 µM -19% | [2]; at 11.0 µM -23% | [2]; at 33.0 µM 10% | [2]; at 100.0 µM 4% | [3]; at 1.2 µM -40% | [3]; at 3.7 µM -46% | [3]; at 11.0 µM -46% | [3]; at 33.0 µM 28% | [4]; at 1.2 µM -21% | [4]; at 3.7 µM -12% | [4]; [16] 19% | [4]; at 11.0 µM -19% | [4]; at 33.0 µM 34% | [4]; [17] 9% | [5]; at 1.2 µM -48% | [5]; at 3.7 µM -21% | [5]; [16] -9% | [5]; at 11.0 µM -48% | [5]; at 33.0 µM 29% | [5]; [17] 13% | [5]; at 50.0 µM 34.1% | [6]; at 1.2 µM -54% | [6]; at 3.7 µM -49% | [6]; at 11.0 µM -50% | [6]; at 33.0 µM 0% | [7]; [16] 8% | [7]; [17] 53% | [7]; at 50.0 µM 55.5% | [8]; at 1.2 µM -23% | [8]; at 3.7 µM -28% | [8]; at 11.0 µM -21% | [8]; at 33.0 µM 39% | [9]; [16] 20% | [9]; [17] 37% | [9]; at 50.0 µM 57% | [10]; at 1.2 µM -26% | [10]; at 3.7 µM -19% | [10]; [16] 4% | [10]; at 11.0 µM -27% | [10]; at 33.0 µM 51% | [10]; at 50.0 µM 53.4% | [15]; at 1.2 µM -4% | [15]; at 3.7 µM -14% | [15]; at 11.0 µM -7% | [15]; at 33.0 µM 55%
active: [1]; at 100.0 µM 90% | [3]; at 100.0 µM 83% | [4]; at 50.0 µM 70% | [4]; at 100.0 µM 91% | [5]; at 100.0 µM 88% | [6]; at 100.0 µM 82% | [8]; at 100.0 µM 89% | [10]; [17] 83% | [10]; at 100.0 µM 90% | [15]; at 100.0 µM 85%
